Wnt act – Wnt/beta-catenin pathway activators, primary screen, cell-based, plate reader, single point | Wnt/beta-catenin reporter cell assay, activator | activation, % at 9.35 µM | 300,000 tested, 1.2% active; in the data active means activation above about 30%, passing the limit was not always enough; inconclusive means no clear call, values can overlap the other calls;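 further: 0% = neutral control wells and 100% = positive control wells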
Rtt109 Vps75 – inhibitors of C. albicans Rtt109/Vps75 HAT, primary screen, biochemical, ThioGlo CoA-SH fluorescence, plate reader. Histone acetyltransferase RTT109 (Candida albicans (strain SC5314 / ATCC MYA-2876)), …. purified Rtt109/Vps75, 4 h. inhibition, % at 34.9 µM. 330,000 tested, 0.16% active;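 active means inhibition of at least 50% in every replicate; inconclusive means best replicate reaches 50% inhibition but some replicates fall short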
Target sequence (Q5AAJ8 whole entry, looked up): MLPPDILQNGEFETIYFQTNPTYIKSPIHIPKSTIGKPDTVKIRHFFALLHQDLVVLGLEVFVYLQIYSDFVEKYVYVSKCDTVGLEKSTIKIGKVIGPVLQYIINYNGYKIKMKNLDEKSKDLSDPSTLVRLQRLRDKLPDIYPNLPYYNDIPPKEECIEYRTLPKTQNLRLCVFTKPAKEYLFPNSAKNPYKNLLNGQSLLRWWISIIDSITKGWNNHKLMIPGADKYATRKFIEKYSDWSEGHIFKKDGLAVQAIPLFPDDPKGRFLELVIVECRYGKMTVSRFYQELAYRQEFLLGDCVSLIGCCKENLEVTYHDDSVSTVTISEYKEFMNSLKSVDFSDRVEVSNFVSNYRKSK
esBAF inh – Bmi1 luciferase reporter increase in mESCs, primary screen, esBAF inhibitor project, mouse ES cells, Bmi1 luciferase knock-in, single point | 24 h; 100% = twice the neutral-well signal | reporter increase, % at 12.5 µM | 350,000 tested, 2% active; in the data active means activation above about 40%; inconclusive means no clear call, values can overlap the other calls;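 further: 0% = median of the plate's neutral control wells and 100% = double that signal; a rise in the Bmi1 reporter signal indicates esBAF inhibition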
C2C12 statin – suppressors of statin myotoxicity in C2C12 myotubes, primary screen, cell-based, single point, plate reader | rescue of ATP level, % at 7.49 µM | C2C12 myotubes + simvastatin, ATP luminescence, 48 h; scaled: DMSO 0, geranylgeraniol control 100 | AID 602340, 2012 | 330,000 tested, 0.78% active;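 active means mean ATP rescue above about 67%, or every replicate alone reaching that limit, limit read from the data, passing the limit was not always enough; inconclusive means no clear call, values can overlap the other calls; inactive means mean under the limit and some replicate under it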;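 further: myotubes were challenged with 10 µM simvastatin during compound exposure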
MITF act – activators of MITF-driven TRPM1 promoter reporter, primary screen, cell-based, SK-MEL-5, luciferase, single point | activation, % at 12.5 µM | 300,000 tested, 0.75% active | AID 588334, 2011 | SK-MEL-5 TRPM1-promoter luciferase, 24 h; % of positive control, neutral wells = 0;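 active means mean activation of at least 80% with every replicate also reaching 80%; inconclusive means mean reaches 80% but some replicate falls short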;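 further: 0% = neutral control wells and 100% = parthenolide positive control wells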
Active calls of the source: *; ? = inconclusive; . = not tested or not shown. Only some compounds are listed: those with a hit (about 3.1% of all), similar ones and a draw of the others.

SMILES	Wnt act	Rtt109 Vps75	esBAF inh	C2C12 statin	MITF act
COC(=O)C[C@@H]1C[C@H]2c3cc(NC(=O)Nc4ccc(C(F)(F)F)cc4)ccc3O[C@H]2[C@@H](CO)O1	.	.	6	-10	.
CSc1ccccc1N=Cc1nc(-c2ccccc2)oc1O	.	11	52*	26	15
COc1cc(Cl)ccc1NC(=O)COc1ccccc1C(=O)N1CCN(c2ccc(O)cc2)CC1	.	9	4	122*	-35
C[C@H](CO)N1C[C@H](C)[C@H](CN(C)C(=O)C2CC2)Oc2ncc(C3=CCCC3)cc2C1=O	.	.	.	10	.
O=C(Cc1ccccc1)N[C@H]1CC[C@H](CC(=O)N2CCCCC2)O[C@H]1CO	.	.	1	0	.
CNC(=O)C[C@@H]1CC[C@H]2[C@@H](COC[C@@H](O)CN2Cc2ccc(Cl)c(Cl)c2)O1	.	.	1	13	.
C(=N\Nc1nc(-c2ccccc2)cs1)/c1ccncc1	7	-8	.	.	65
Cc1ccc(S(=O)(=O)N2C[C@H](O)COC[C@H]3O[C@@H](CC(=O)N[C@H]4CCN(Cc5ccccc5)C4)CC[C@@H]32)cc1	.	.	3	0	.
CN(C)c1ccc(C=C2C=Cc3ccccc32)cc1	0	-1	-11	-7	35
O=C(CSCc1ccc(Cl)cc1)N/N=C/c1c(Cl)cccc1Cl	0	-4	.	.	5
Cc1ccc(/C=C/C(=O)N2CCc3ccccc3C2)cc1	-3	0	48*	15	21
COc1ccc(-c2cnc3c(c2)C(=O)N([C@H](C)CO)C[C@H](C)[C@@H](CN(C)S(=O)(=O)c2ccc(OC)cc2)O3)cc1	.	.	.	41	.
COc1ccccc1-c1cc(C(=O)NC2CCCC2)no1	17	0	46*	-8	51
COc1ccc(/C=C2\CCC(C3CCCC3)C2=O)cc1 (configuration not stated)	-1	0	56*	-5	98*
C[C@@H]1CN([C@@H](C)CO)C(=O)c2cc(NC(=O)c3ccncc3)ccc2O[C@@H](C)CCCCO[C@H]1CN(C)S(C)(=O)=O	.	.	-6	-49	.
N#C/C(=C\c1ccc(N2CCCCC2)o1)C(N)=O	2	-2	.	.	-5
CCOC(=O)c1c(C)nc(-c2ccccc2)nc1N	.	2	50*	-1	.
Cc1ccccc1-c1cnc2c(c1)C(=O)N([C@@H](C)CO)C[C@@H](C)[C@@H](CN(C)CC1CC1)O2	.	.	-3	35	.
N#Cc1ccccc1NC(=O)COc1ccc2c(c1)OCO2	18	-6	67*	4	120*
O=C(O)c1cccc(N/N=C/c2ccc(F)c(F)c2)c1	-4	1	31	-1	-15
Cc1ccc(NC(=O)c2ccc(CSc3nnnn3C)cc2)cc1	.	6	30	3	97*
COc1ccc(CN(C(=O)c2ccco2)c2ccccc2)cc1	0	3	4	12	-2
CCOc1ccc(N2C(=O)CSC2c2ccncc2)cc1 (configuration not stated)	.	63*	-6	7	.
Cc1nnc(SCc2ccc(F)cc2)s1	.	-12	53*	6	51
O=C(CNC(=O)c1sc2ccccc2c1Cl)NC1CC1	10	33	22	-3	24
SMILES	Wnt act	Rtt109 Vps75	esBAF inh	C2C12 statin	MITF act
Cc1cccc(NC(=O)C(=O)NCC2CCCN2S(=O)(=O)c2cccs2)c1 (configuration not stated)	3	.	42*	4	.
O=C(C[C@@H]1CC[C@H]2[C@@H](COC[C@@H](O)CN2C(=O)Nc2ccc3c(c2)OCO3)O1)N1CCN(c2ccccc2)CC1	.	.	-10	-4	.
CO[C@H]1CN(C)C(=O)c2cc(NC(=O)C3CCCC3)ccc2OC[C@@H](C)N(C(C)=O)C[C@@H]1C	.	.	1	-9	.
Cc1cc(C)cc(NC(=O)CSc2nnc(-c3ccccc3C)o2)c1	.	-1	18	1	27
C[C@H]1CN([C@@H](C)CO)C(=O)c2cc(C#CCc3ccccc3)cnc2O[C@H]1CN(C)Cc1ccc(C(=O)O)cc1	.	.	-11	1	.
C[C@H]1CN([C@@H](C)CO)C(=O)c2cc(N(C)C)ccc2O[C@@H]1CN(C)S(=O)(=O)c1cn(C)cn1	.	.	-4	-32	.
COc1ccc(N=Nc2cc(C)ccc2O)cc1	54*	1	.	.	60
O=C(N/N=C/c1ccc(Br)s1)c1ccco1	43*	5	.	.	?
CCCCn1nnc(NC(=O)c2cc3ccccc3o2)n1	.	5	59*	-2	?
